TGFb SMAD3 inh: blocks TGF-b signaling | AID 588855 | HepG2 CAGA-GFP TGF-b/SMAD3 reporter, GFP fluorescence, 18 h; TGF-beta stimulated, 500 pg/mL final | Potency, µM (series often up to 46.1 µM), without a hit: top-dose activity, negative = inhibition, actives largely listed as inhibitors | 1.2% of 410,000 active; also: % is scaled to controls: 0 for no effect and ±100 for the full control effect; nearly all actives have a fitted effect of over 65% in size
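TGF-beta reporter screen: HEPG2 CAGA-GFP, 1% FBS, 500 pg/mL TGF-beta final, 18 h; per-cell GFP summed per well; curves fitted and categorized by class.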
HepG2 viability: kills HepG2 cells in TGF-b inhibitor counter-screen; HepG2 CAGA-GFP viability, ATP luminescence, 18 h; Potency, µM (titrated, usually from 46.1 µM), inactives show top-dose activity change, negative = cytotoxicity, most hits filed as cytotoxic; 0.76% of 410,000 active; AID 588856
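CellTiter-Glo luminescence gave cytotoxicity after 18 hours at 37 degrees C. The cells were HepG2 CAGA-GFP in 1% FBS DMEM, stimulated with 500 pg/mL TGF-beta after compound addition. %Activity was normalised to no-cell wells (complete cell-killing) and DMSO (no toxicity), and curves were fitted and classified.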
VP16 counter: counter-screen for ROR gamma inhibitors: Gal4-VP16 reporter; Drosophila S2 Gal4-VP16 UAS-luciferase, luminescence, 20 h; Potency, µM (series often up to 53.6 µM), without a hit: at the highest dose activity, negative = inhibition, most hits filed as inhibitors; 3.5% of 310,000 active;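 also: Gal4-VP16 expression switched on by copper sulfate through the metallothionein promoter; % is scaled to controls: 0 for no effect and ±100 for the full control effect; nearly all actives have a fitted effect of over 50% in size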
RORgamma inh: blocks mouse ROR gamma transcriptional activity; AID 2551; Drosophila S2 Gal4-RORgamma UAS-luciferase reporter, 20 h; Potency, µM (doses to about 53.6 µM), for the others: at the highest dose activity change, negative = inhibition, hits mostly inhibitors; 5.4% of 310,000 active; P51450; also: % is scaled to controls: 0 for no effect and ±100 for the full control effect; nearly all actives have a fitted effect of over 60% in size
Target sequence (P51450 whole entry, looked up, the tested form may be a part): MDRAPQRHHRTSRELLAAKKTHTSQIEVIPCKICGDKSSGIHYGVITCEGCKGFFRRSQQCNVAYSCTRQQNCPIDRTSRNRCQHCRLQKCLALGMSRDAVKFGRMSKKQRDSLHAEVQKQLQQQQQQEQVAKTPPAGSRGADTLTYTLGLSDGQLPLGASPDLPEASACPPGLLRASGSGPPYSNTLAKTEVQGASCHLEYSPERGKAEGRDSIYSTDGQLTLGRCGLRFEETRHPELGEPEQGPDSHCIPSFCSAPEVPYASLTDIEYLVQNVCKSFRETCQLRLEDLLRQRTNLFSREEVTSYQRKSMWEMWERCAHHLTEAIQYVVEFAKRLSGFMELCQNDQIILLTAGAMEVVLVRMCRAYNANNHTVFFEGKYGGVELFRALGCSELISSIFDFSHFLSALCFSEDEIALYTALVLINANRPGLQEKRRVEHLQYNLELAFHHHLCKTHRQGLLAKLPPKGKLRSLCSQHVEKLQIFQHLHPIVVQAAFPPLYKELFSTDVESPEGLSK
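Stable Schneider cell line, Gal4 DNA-binding domain fused to ROR gamma, UAS-luciferase. Cmpd 1 hr RT → CuSO4 700 uM final → 20 hr RT → luciferase reagent 10 min → luminescence.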
ATXN viability: viability counter-screen for ATXN expression inhibitors; Potency, µM (doses to about 56.7 µM), hits mostly cytotoxic; 0.49% of 400,000 active; S2 cells (HEK-293 line with an ATXN2-luciferase reporter) viability, CellTiter-Fluor protease fluorescence, 24 h; also: nearly all actives have a fitted effect of over 40% in size
ATXN2 expr inh: reduces ATXN2 reporter expression in HEK-293 cells. Potency, µM (doses to about 57 µM), without a hit: at the top dose activity change, negative = inhibition, usual class: inhibitors. 0.72% of 360,000 active. HEK-293 ATXN2-luciferase reporter, luminescence, 24 h; also: % is scaled to controls: 0 for no effect and ±100 for the full control effect; nearly all actives have a fitted effect of over 55% in size
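ATXN2-luciferase reporter cells (luciferase flanked by upstream and downstream ATXN2 gene portions) were treated 24 h at 37 °C with compounds at up to 57 uM. SteadyGlo luminescence gave expression; GF-AFC fluorescence gave viability.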
Starred values were filed as active, the others as inactive; i = inactive; ? = inconclusive; nt = no result shown; [ ] = remark or other dose. Most compounds without a hit are left out; they make up all but 6.3% or so of the library. Calls follow the shape of the dose curve; as a rule, active = well fitted curve in the direction sought with a large enough effect; inconclusive = small, poorly fitted or top-dose-only effect, or another doubt; inactive = no such curve, though single readings can be large; an effect the other way counts as inactive or inconclusive. Potency is read from the fitted curve at half-maximal effect.

SMILES	TGFb SMAD3 inh	HepG2 viability	VP16 counter	RORgamma inh	ATXN viability	ATXN2 expr inh
CCc1ccccc1NC(=O)NC1CCCCC1	8%	-13%	3%	-11%	i	5%
COCC(=O)N(Cc1nc2sc(C)c(C)c2c(=O)[nH]1)C1CCCCC1	-7%	-6%	9%	-15%	i	1%
CCC(C)NC(=O)c1nc2c(nnn2Cc2ccccc2Cl)c(=O)[nH]1 (stereo not drawn)	16%	-20%	0%	-19%	i	-25%
COc1cccc(N/C(=N/C(=S)Nc2ccc(C)cc2C)Nc2nc(C)cc(C)n2)c1	-17%	4%	3.2µM*	1.3µM*	i	0%
O=C(NC(=S)NCc1ccccc1)c1cccnc1	21%	-11%	?	11µM*	i	24%
C/C=C\C1=CCCC1Nc1ncnc2ccc(-c3c(C)noc3C)cc12 (stereo not drawn)	nt	nt	?	11µM*	nt	nt
O=C1N[C@@H](c2ccccc2)COC(=O)[C@@H](Cc2ccc(F)cc2)C/C=C\C[C@H]1CC(=O)N(CCO)Cc1ccccc1	?	-34%	nt	nt	?	?
COc1ccc(SCC(O)Cn2c3ccccc3c3ccccc32)c(OC)c1 (stereo not drawn)	nt	nt	nt	nt	?	-26%
Cc1cccc(CSc2nc3c(cc2C#N)CCC3)c1	-7%	0%	3%	?	i	2%
Cc1cccc(NC(=O)CS(=O)(=O)c2nc(-c3ccccc3)cn2-c2cccc(Cl)c2)c1C	?	-23%	nt	nt	?	-12%
O=C(Nc1ccc(S(=O)(=O)Nc2ncccn2)cc1)c1ccc(Br)cc1	-1%	-5%	nt	nt	?	nt
COc1cc(C2CC(=O)Nc3c2c(=O)n(C)c2ncnn32)cc(OC)c1OC (stereo not drawn)	28%	-17%	nt	nt	i	-10%
O=C(NCc1ccccc1Cl)C1CCC(CNc2nc(=S)[nH]c3ccccc23)CC1 (stereo not drawn)	-4%	-18%	-4%	-42%	?	?
CCOc1cc(/C=C2\CCC/C(=C\c3cc(Cl)c(O)c(OCC)c3)C2=O)cc(Cl)c1O	5µM*	7.9µM*	11µM*	?	16µM*	8.9µM*
CCCNC(=S)Nc1ccc(Cl)cc1Cl	2%	1%	?	11µM*	i	0%
O=C(NC1CC1)[C@@H]1C[C@@H](Sc2nc3ccccc3[nH]2)CN1CC1CCCCC1	nt	nt	nt	nt	i	nt
COc1cc(CN(C)CC2CCCN(CCc3ccccc3F)C2)cc(Cl)c1OC (stereo not drawn)	-18%	-46%	-8%	-21%	18µM*	?
O=C(NC(=S)N1CCOCC1)C12CC3CCC(CC(C3)C1)C2	-2%	-13%	6.3µM*	4.5µM*	i	-3%
COc1ccc(-c2nc(CS(=O)CC(=O)NCc3ccc(Cl)cc3)c(C)o2)cc1 (stereo not drawn)	-12%	-18%	7%	8.9µM*	i	-7%
Cc1cc([N+](=O)[O-])ccc1NC(=S)NC(=O)C(c1ccccc1)c1ccccc1	?	-4%	10µM*	7.9µM*	i	?
COc1cccc(Cn2c(=O)c(C)nc3cnc(OCc4ccccc4)nc32)c1	nt	nt	-7%	-7%	nt	nt
O=C(CCN1C(=O)/C(=C/c2cccs2)SC1=S)N1CCCCC1	?	-16%	?	11µM*	?	?
CC(C)(C)c1ccc(C(=O)Nc2ccc(N3CCOCC3)cc2)cc1	-20%	3%	-8%	8%	?	-18%
O=C(Nc1ccccc1F)NC1CCCc2ccccc21 (stereo not drawn)	17%	1%	?	8%	i	21%
CC1CN=C(c2cccn2Cc2ccc(F)cc2Cl)O1 (stereo not drawn)	2%	8%	?	6.3µM*	i	5%
SMILES	TGFb SMAD3 inh	HepG2 viability	VP16 counter	RORgamma inh	ATXN viability	ATXN2 expr inh
NC(=S)N/N=C/c1ccc(C23CC4CC(CC(C4)C2)C3)cc1	-14%	-10%	2.8µM*	0.45µM*	i	?
Nc1ncnc2c1c(-c1ccc(Oc3ccccc3)cc1)cn2C1CCCC1	22µM*	-70%	?	-26%	?	-34%
O=c1c2ccc(Cl)cc2[nH]c(=S)n1CCCN1CCOCC1	-4%	-55%	?	7.9µM*	i	-2%
Cc1ccc(S(=O)(=O)N(C)Cc2ccc(C(=O)N/N=C/c3ccc(OC(F)F)cc3)cc2)cc1	?	5%	-6%	-6%	11µM*	?
O=c1[nH]c(N/N=C\c2ccc3c(c2)OCO3)nc2ccccc12	0%	-21%	?	?	i	12%
CC(=O)N(C1CC(C)C(C#N)(C#N)C1(C#N)C#N)N(C)C (stereo not drawn)	?	-38%	-4%[10 µM]	7.9µM*	30µM*	?
Cc1cc(C(C)(C)C)cc(C)c1S(=O)(=O)N1CC(=O)Nc2ccccc21	?	13µM*	-17%	-23%	i	-17%
COc1cc(/C=C/CN2CCOc3ccc(C(O)c4cccnc4)cc3C2)ccc1O (stereo not drawn)	nt	nt	nt	nt	i	nt
Cc1ccc(S(=O)(=O)N2CCCc3cc(NS(=O)(=O)c4cccc(Cl)c4)ccc32)cc1	10µM*	-16%	nt	nt	?	?
CN1CCN(C2Cc3ccccc3Sc3cc(C(F)(F)F)ccc32)CC1 (stereo not drawn)	?	20µM*	nt	nt	nt	?
CN(C)c1nc(NCc2ccccc2)nc(N/N=C/c2ccc3c(c2)OCO3)n1	5%	-25%	?	7.9µM*	i	13%
COc1cc2ccccc2cc1C(=O)Nc1nnc(-c2ccncc2)o1	0%	-9%	10µM*	7.1µM*	i	-14%
Cn1c(C(=O)c2ccccc2)nc2ccccc21	12%	-10%	29%	13%	i	67%
COC(=O)CSc1n[nH]c(-c2ccncc2)n1	12%	0%	nt	-6%[0.365 µM]	i	-6%
C=CCCCCCCCCCCC/C=C/C(O)COC(C)=O (stereo not drawn)	nt	nt	0%	-10%	nt	nt
NC(c1csc(NC(=O)Nc2cccc(Cl)c2)n1)C1CCCCC1 (stereo not drawn)	?	-105%	nt	nt	28µM*	?
Cc1ccc(/C=N/NC(=O)c2c(C)nc3ccc(Br)cn23)cc1	?	-8%	?	7.1µM*	i	nt
Nc1nc2[nH]cc(CCc3ccc(C(=O)NC(CCC(=O)O)C(=O)O)cc3)c2c(=O)[nH]1 (stereo not drawn)	nt	nt	-1%	-21%	nt	nt
